Measured values as given in PubChem BioAssay AID720690 (Broad Institute, 2013).
Potency and affinity values are given separately. The source made the active and inactive calls.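 Rule for the calls: active = every repeat run showing a signal drop whose fitted half-maximal concentration is at most twice the top tested concentration; inconclusive = repeat runs disagree, or flat partial drop, or poor fit; inactive = the rest.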

experiment: general mammalian cell viability loss – activator set, cherry-pick, cytotoxicity control for miR-122 modulator project, dose response (AID 720690); conditions: HEK293T viability, CellTiter-Glo luminescence, 48 h; series mostly up to 26 µM

SMILES	outcome
Cc1c(CC(=O)NCCCC(=O)O)c(=O)oc2cc3occ(-c4ccccc4)c3cc12	inactive
CCC(=O)N1[C@H](CO)[C@H]2c3ccccc3N(C(=O)CC(F)(F)F)C[C@H]21	inactive
O=C(Nc1ccccc1N1CCN(C(=O)c2ccc(Cl)cc2)CC1)c1cccnc1	inactive
CC(C)NC(=O)Nc1ccc2c(c1)C(=O)N(C)[C@@H]1CC[C@H](CC(=O)NCC(F)(F)F)O[C@H]1CO2	inactive
C/C=C/c1ccc([C@@H]2[C@@H](CO)N[C@@H]2CN(C(=O)C2CCC2)C(C)C)cc1	inactive
CC1CCN(CCc2nc3cc(NC(=O)Nc4ccccc4)ccc3n2C)CC1	inactive
C[C@H](CO)N1C[C@H](C)[C@H](CN(C)C(=O)NC2CCCCC2)Oc2ncc(-c3cccc(C(F)(F)F)c3)cc2C1=O	inactive
CCN(CC)CCNc1nc(-c2ccccc2)nnc1C(F)(F)F	inactive
COCC(=O)N(C)C[C@H]1Oc2cc(C#Cc3cccnc3)ccc2S(=O)(=O)N([C@@H](C)CO)C[C@H]1C	inactive
CC(C)C(=O)Nc1ccc2c(c1)C(=O)N(C)[C@@H]1CC[C@H](CC(=O)NCc3cccc(F)c3)O[C@H]1CO2	inactive
CN1C(=O)c2cc(NC(=O)Nc3cccc(Cl)c3)ccc2OC[C@@H]2O[C@H](CC(=O)NCCc3ccncc3)CC[C@H]21	inactive
Cc1nn(C)cc1NC(=O)C[C@@H]1CC[C@@H]2[C@H](COc3ccc(NC(=O)Nc4cccc(Cl)c4)cc3C(=O)N2C)O1	inactive
CNC(=O)C[C@H]1CC[C@@H]2[C@H](COc3ccc(NC(=O)NC(C)C)cc3C(=O)N2C)O1	inactive
CN1C(=O)c2cc(NC(=O)c3cccc(F)c3)ccc2OC[C@H]2O[C@H](CC(=O)NC3CCC3)CC[C@H]21	inactive
Cc1ccccc1NC(=O)Nc1ccc2c(c1)C(=O)N(C)[C@H]1CC[C@@H](CC(=O)O)O[C@H]1CO2	inactive
Cc1cccc(C)c1NC(=O)CSCC(=O)c1ccc(O)c(O)c1	inactive
Cc1cc(C(=O)Nc2ccc3c(c2)C(=O)N(C)[C@H]2CC[C@@H](CC(=O)N[C@@H](C)c4ccccc4)O[C@H]2CO3)no1	inactive
Clc1ccc(CSc2nnc(-c3ccncc3)o2)c(Cl)c1	inactive
CCC(=O)N1[C@@H](CO)[C@H](c2ccccc2)[C@@H]1CN(C(C)C)S(C)(=O)=O	inactive
CC(=O)N1[C@H](CO)[C@H](c2ccccc2)[C@@H]1CN(C(=O)c1ccc(F)cc1)C(C)C	inactive

SMILES	outcome
COC(=O)C[C@@H]1CC[C@@H]2[C@@H](COc3ccc(NS(=O)(=O)c4ccccc4F)cc3C(=O)N2C)O1	inactive
C[C@@H]1CN([C@@H](C)CO)S(=O)(=O)c2ccc(C#CC3CC3)cc2O[C@@H]1CN(C)C(=O)c1cccc(F)c1	inactive
CN1C(=O)c2cc(NC(=O)c3ccno3)ccc2OC[C@H]2O[C@@H](CC(=O)NCC3CC3)CC[C@@H]21	inactive
CCCNC(=O)C[C@H]1CC[C@H]2[C@H](COc3ccc(NC(=O)c4ccc(C(F)(F)F)cc4)cc3C(=O)N2C)O1	inactive
COCC(=O)N(C)C[C@H]1Oc2cc(C#Cc3cccnc3)ccc2S(=O)(=O)N([C@@H](C)CO)C[C@@H]1C	inactive
CC(C)C#Cc1ccc2c(c1)O[C@H](CN(C)C(=O)c1ccncc1)[C@H](C)CN([C@@H](C)CO)S2(=O)=O	inactive
O=C(NC[C@H]1[C@H](c2ccccc2)[C@H](CO)N1CC1CCCC1)c1ccncc1	inactive
CCNC(=O)C[C@@H]1CC[C@@H]2[C@@H](COc3ccc(NC(=O)c4ccccc4)cc3C(=O)N2C)O1	inactive
CCCNC(=O)C[C@@H]1CC[C@@H]2[C@H](COc3ccc(NS(=O)(=O)c4ccccc4C)cc3C(=O)N2C)O1	inactive
COc1cccc(NC(=O)N(C)C[C@@H]2Oc3ncc(C#Cc4ccncc4)cc3C(=O)N([C@@H](C)CO)C[C@H]2C)c1	inactive
O=C(CC(F)(F)F)N1C[C@@H]2[C@H](c3ccccc31)[C@@H](CO)N2C(=O)C1CCCC1	inactive
NC(=O)c1csc(-c2ccncc2)n1	inactive
CN1C(=O)c2cc(NC(=O)Cc3ccccc3)ccc2OC[C@@H]2O[C@@H](CC(=O)NCc3ccc(Cl)cc3)CC[C@H]21	inactive
CN1C(=O)c2cc(NC(=O)c3ccccc3F)ccc2OC[C@H]2O[C@H](CC(=O)NCc3ccc4c(c3)OCO4)CC[C@@H]21	inactive
COc1cccc(C(=O)Nc2ccc3c(c2)C(=O)N(C)[C@@H]2CC[C@H](CC(=O)NCc4ccc(F)cc4)O[C@@H]2CO3)c1	inactive
Cn1c(-c2ccc(N)cc2)nc2ccccc21	inactive
CCCNC(=O)Nc1ccc2c(c1)OC[C@H](C)N(CCC)C[C@H](C)[C@H](OC)CN(C)C2=O	inactive
CNC(=O)C[C@H]1CC[C@@H]2[C@@H](COc3ccc(NC(=O)C(C)C)cc3C(=O)N2C)O1	inactive
COc1cccc(CNC(=O)C[C@@H]2CC[C@@H]3[C@H](COc4ccc(NC(C)=O)cc4C(=O)N3C)O2)c1	inactive
